Potency data for 49 compounds are collected here from PubChem BioAssay AID602310 (National Center for Advancing Translational Sciences (NCATS), 2012).

Among all 410,000 compounds or so, about 310 (0.076%) were called active. Where a call stands in place of a potency, no number is given. Not shown: some 2% with an inconclusive outcome. Calls come from the whole dose curve; as a rule, active = well fitted curve in the direction sought with a large enough effect; inconclusive = small, poorly fitted or top-dose-only effect; inactive = flat fitted curve, though single readings scatter. This excerpt belongs to a sample that is enriched for actives.
Potency is the fitted concentration of half-maximal effect.

In the assay the target is DNA dC->dU-editing enzyme APOBEC-3G (Homo sapiens) (UniProt Q9HC16). Description: qHTS for Inhibitors of Vif-A3G Interactions: qHTS. Note: nearly all actives have a fitted effect of over 60% in size. To be noted: HeLa A3G-eYFP + Vif (tagged APOBEC3G with the HIV-1 protein that degrades it), YFP fluorescence, overnight; series mostly up to 46.1 µM. Put shortly: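 HeLa cells stably expressing Vif and C-terminally eYFP-tagged A3G, seeded overnight at 37 deg C, then exposed to compound by pintool overnight at 37 deg C. Rise in yellow fluorescence (Ex 488/Em 500-530, Acumen) marks blocked Vif-driven A3G degradation.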
DNA dC->dU-editing enzyme APOBEC-3G (Homo sapiens), sequence (Q9HC16 whole entry, looked up): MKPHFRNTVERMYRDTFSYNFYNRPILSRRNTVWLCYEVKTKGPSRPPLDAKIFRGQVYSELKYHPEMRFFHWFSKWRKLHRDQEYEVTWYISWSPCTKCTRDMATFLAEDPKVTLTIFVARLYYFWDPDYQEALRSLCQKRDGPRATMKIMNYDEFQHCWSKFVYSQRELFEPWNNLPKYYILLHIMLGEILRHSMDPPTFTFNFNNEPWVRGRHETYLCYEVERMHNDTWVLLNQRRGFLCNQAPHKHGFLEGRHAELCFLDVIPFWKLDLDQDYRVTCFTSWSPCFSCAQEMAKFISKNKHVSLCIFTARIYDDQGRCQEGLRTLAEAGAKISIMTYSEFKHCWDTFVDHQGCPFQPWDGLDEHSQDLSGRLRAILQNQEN
(Quantitative high-throughput screening tests each substance at several concentrations.)
For `CN(C)C1=C2C=CC=CC2/C(=C2/C=Cc3ccccc32)C=C1` (centres undefined), the Potency entry is “inactive”.
With `Cc1oc2c(c1C(=O)Nc1ccc(F)c(F)c1)C1=NCCN1C=N2` the entry was “inactive”; with `CC(C)(C)C1CCC(NC(=O)c2cnn3c2NC(=C2CC2)C=C3C(F)F)CC1` (centres undefined), “inactive”.
Turning to `CCOc1ccc(S(=O)(=O)c2cn(Cc3ccccc3)c3ccc(OCC)cc3c2=O)cc1`, the Potency result is “inactive”.
Turning to `COc1cccc(NC(=O)Nc2ccc3c(c2)N(C)C(=O)c2ccccc2S3)c1`, the Potency result is “inactive”.
As for `OC(CBr)CN1CCCCC1` (centres undefined), the Potency entry is “inactive”.
With `S=c1[nH]c(=S)c2n[nH]nc2[nH]1` the entry was “inactive”; with `O=C(NCC(c1ccco1)S(=O)(=O)c1cccs1)c1ccc(F)cc1` (centres undefined), “inactive”.
For the compound `CCc1cc2c(cc3c(=O)n(CC(=O)N4CCN(c5cc(Cl)ccc5C)CC4)nc(CC)n32)s1`, the Potency entry is “inactive”.
Then `Clc1cccc[n+]1CCCC[n+]1ccccc1Cl`, with “inactive”; and `CCOC(=O)C1CCC(CN(Cc2ccc(OC)cc2)S(=O)(=O)c2ccc(F)c(C(=O)Nc3cc(C)ccc3C)c2)CC1` (centres undefined), with “inactive”; and `O=C(c1cnn2c1NC(=C1CC1)C=C2C(F)F)N1CCc2ccccc2C1`, with “inactive”.
Regarding `CC1(C)Cc2ccccc2-c2c[nH]c(=O)n21`, the Potency result is “inactive”.
Then `Cc1ccc2nc(/C(C#N)=C/c3ccccc3F)[nH]c2c1`, with “inactive”; and `Cn1nnnc1SCCNCc1ccc(Cl)c(Cl)c1`, with “inactive”; and `N#CC1=C(N)Oc2c(sc3ccccc23)C1c1ccco1` (centres undefined), with 11.2 µM (active).
On to `CCN(CC)/[N+]([O-])=N/OCOC(=O)Cc1c(C)n(C(=O)c2ccc(Cl)cc2)c2ccc(OC)cc12`, for which the Potency entry was “inactive”.
With `COc1ccccc1/C=C/c1nc(C#N)c(NC(C)c2ccccc2)o1` (centres undefined) the entry was “inactive”; with `CCOc1cccc2c1N[C@@H](c1ccc(C(=O)O)cc1)[C@H]1CC=C[C@@H]21`, “inactive”.
Then `Nc1ncnc2nnsc12`, with “inactive”; and `Cc1ccc(Cn2cnc3c(cnn3C(C)(C)C)c2=O)c(F)c1`, with “inactive”.
With `COc1ccc(CC(=O)NCCc2sc3nc(-c4ccc(OC)cc4)nn3c2C)cc1` the entry was “inactive”.
As for `CCC(=O)N1CCc2cc(Br)cc(S(=O)(=O)CCC(=O)NCc3ccccc3OC)c21`, the Potency result was “inactive”.
Regarding `COc1ccc(N2CCN(c3nc(-c4ccccc4F)nc4ccccc34)CC2)cc1`, the Potency result was “inactive”.
Then `CCn1c(=O)c(=O)n(CC)c2cc(N3CCCCC3)c(NC(=O)c3cccc(F)c3)cc21`, with “inactive”.
`CC(C)(C)OC(=O)N(Cc1ccco1)S(=O)(=O)c1ccccc1Br`: the Potency result was “inactive”.
Then `CC1CCc2noc(NC(=O)c3ccc([N+](=O)[O-])cc3)c2C1` (centres undefined), with “inactive”.
With `Cc1ccccc1NC(=O)Cn1c(=O)n(Cc2ccco2)c(=O)c2ccc(C(=O)NC3CCCC3)cc21` the entry was “inactive”.
With `COc1ccc(/C=C/c2ccnc3ccccc23)cc1OC` the entry was “inactive”.
`COc1ccc(C2/C=C\CN(Cc3ccco3)C(C)C(=O)N2Cc2ccc(F)cc2)cc1` (centres undefined): the Potency result is “inactive”.
For the compound `COc1cccc(NC(=O)Cn2c(=O)cc(C)c3c(C)nn(-c4cccc(F)c4)c32)c1`, the Potency result was “inactive”.
With `CN(C)CCCn1c(SCCN2C(=O)c3ccccc3C2=O)nc2ccccc2c1=O` the entry was “inactive”; with `C=C1C=C(C(F)F)n2ncc(C(=O)NCCc3ccccc3OC)c2N1`, “inactive”; with `Cc1cc(NC(=O)C2CCC(CNS(=O)(=O)c3ccc(Br)s3)CC2)ccc1Br` (centres undefined), “inactive”.
Then `Nc1nc(N)c(N=O)c(N)n1`, with “inactive”; and `Cc1cc(C)c2oc(C(=O)Nc3c(C(=O)Nc4ccccc4)oc4ccccc34)cc(=O)c2c1`, with “inactive”.
Then `CS(=O)(=O)c1ccc(-c2nnc(NC(=O)c3ccc4c(c3)OCCO4)o2)cc1`, with “inactive”.
For `CCN(CC)N=Nc1cccc(NC(C)=O)c1`, the Potency result was “inactive”.
Then `COc1ccc(/C=C/c2ccccn2)cc1OC`, with “inactive”; and `COc1ccc(-c2nc(=N)sn2-c2ccccc2)cc1`, with “inactive”; and `Cc1ccccc1CSCCNC(=O)C1CCN(S(=O)(=O)Cc2ccccc2)CC1`, with “inactive”.
With `O=C(OC12CC3CC(CC(C3)C1)C2)c1ccc(NCc2cc(O)ccc2O)cc1` the figure was 6.31 µM (active); with `CCOc1n[nH]c(-c2ccccc2)n1`, “inactive”; with `CN(N=O)c1ccc(C=C2c3ccccc3-c3ccccc32)cc1`, “inactive”.
With `SCc1nc2ccc(Cl)cc2[nH]1` the entry was “inactive”; with `O=C(Nc1ccccc1C(F)(F)F)c1nc(S(=O)(=O)Cc2ccccc2F)ncc1Cl`, “inactive”; with `O=C1O/C(=C\c2ccc(O)cc2)C(O)=C1c1ccc(O)cc1`, “inactive”.
In the case of `CC(C)(C)c1ccc(C(=O)C[N+]2(C)CCCc3ccccc32)cc1` (centres undefined), the Potency result is “inactive”.
Then `CCCCS(=O)(=O)c1oc(-c2cccs2)nc1S(=O)(=O)c1ccccc1`, with “inactive”.
